Measurements as given in PubChem BioAssay (NCI).
Where “and” joins values, the source holds several entries; their conditions need not be identical. Equal values may be shown once. Compounds without any hit were thinned out: in the full panel of roughly 79,000, 15% have a hit. A structure can be active in one record and inactive in another. Calls of active or inactive are those of the source. No stated cut-off is given here; in the data, active means growth inhibition above about 70%; inactive means the rest.

Key:
[1] = NCI Yeast Anticancer Drug Screen. Data for the rad50 strain (AID 155);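 further: 0% = growth of vehicle-only cultures of the same strain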; details: S. cerevisiae rad50 strain growth inhibition, stronger effect = higher value
Summary of the method: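 Relative growth inhibition (compound vs vehicle) was measured in yeast with a defined repair-gene alteration.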

[2] = NCI Yeast Anticancer Drug Screen. Data for the mec2-1 strain (AID 157); details: S. cerevisiae mec2-1 strain, stronger effect = higher value
Summary of the method: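 Strain: mec2-1 (DNA repair/cell cycle alteration). Compound exposure, then growth measured; inhibition expressed relative to vehicle.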

[3] = NCI Yeast Anticancer Drug Screen. Data for the sgs1 mgt1 strain (AID 161);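 further: 0% = growth of cultures given vehicle only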; details: S. cerevisiae sgs1 mgt1 strain, stronger effect = higher value
Summary of the method: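 Test agents were incubated with a DNA-repair-mutant yeast strain. Growth was then read and compared against vehicle-treated controls.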

[4] = NCI Yeast Anticancer Drug Screen. Data for the cln2 rad14 strain (AID 165);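 further: 0% = growth equal to vehicle treated cultures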; details: S. cerevisiae cln2 rad14 strain, stronger effect = higher value
Summary of the method: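 Compounds are applied to the cln2 rad14 yeast strain, and growth is then compared with that of vehicle-treated cultures to give inhibition.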

[5] = NCI Yeast Anticancer Drug Screen. Data for the bub3 strain (AID 167); details: S. cerevisiae bub3 mutant strain, stronger effect = higher value
Summary of the method: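 Screening used yeast with an engineered genetic alteration affecting cell cycle control. Compound-exposed cultures were compared with vehicle cultures, and reduced growth was taken as inhibition.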

[6] = NCI Yeast Anticancer Drug Screen. Data for the mlh1 rad18 strain (AID 175); details: S. cerevisiae mlh1 rad18 strain growth inhibition, stronger effect = higher value
Summary of the method: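 Read-out is yeast growth inhibition, calculated against vehicle-only controls. The compound was applied to a strain engineered with DNA damage repair alterations.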

[7] = at 5.0 µM (retest, dose inferred, filed as 0.5)
[8] = at 50.0 µM (retest, dose inferred, filed as 5.0)

Compound | growth inhibition [1, 7] | growth inhibition [1, 8] | growth inhibition ([1]; at 50.0 µM) | growth inhibition [2, 7] | growth inhibition [2, 8] | growth inhibition ([2]; at 50.0 µM) | growth inhibition [3, 7] | growth inhibition [3, 8] | growth inhibition ([3]; at 50.0 µM) | growth inhibition [4, 7] | growth inhibition [4, 8] | growth inhibition ([4]; at 50.0 µM) | growth inhibition [5, 7] | growth inhibition [5, 8] | growth inhibition ([5]; at 50.0 µM) | growth inhibition [6, 7] | growth inhibition [6, 8] | growth inhibition ([6]; at 50.0 µM)
COc1cccc2c1cc([N+](=O)[O-])c1c(C(=O)O)cc3c(c12)OCO3 | 35% (inactive) and 54% (inactive) | 95% (active) and 94% (active) | 87.8% (active) and 91% (active) | 4% (inactive) and 39% (inactive) | 83% (active) and 93% (active) | 85.7% (active) and 91.7% (active) | 22% (inactive) and 61% (inactive) | 94% (active) and 95% (active) | 88.3% (active) and 88.7% (active) | -11% (inactive) and 19% (inactive) | 62% (inactive) and 84% (active) | 84.4% (active) and 86.8% (active) | 18% (inactive) and 49% (inactive) | 78% (active) and 93% (active) | 89.8% (active) and 90.5% (active) | 25% (inactive) and 71% (active) | 90% (active) and 95% (active) | 88.7% (active) and 79.7% (active)
CCC[CH2][Sn]([CH2]CCC)([S]C#N)[S]C#N | 95% (active) | 97% (active) | 89.3% (active) | 96% (active) | 97% (active) | 91% (active) | 93% (active) | 97% (active) | 90.5% (active) | 93% (active) | 97% (active) | 86% (active) | 96% (active) | 96% (active) | 89.1% (active) | 97% (active) | 97% (active) | 88% (active)
C[CH2][Sn]([CH2]C)([O]C(C)=O)[O][Sn]([CH2]C)([CH2]C)[O]C(C)=O | 23% (inactive) | 80% (active) | 64% (inactive) | 24% (inactive) | 91% (active) | 60.1% (inactive) | 15% (inactive) | 82% (active) | 84.8% (active) | 30% (inactive) | 68% (inactive) | 86.1% (active) | 21% (inactive) | 78% (active) | 84.3% (active) | 26% (inactive) | 86% (active) | 89.1% (active)
COc1ccc(-c2c(C)c(C(=O)O)nc(-c3ccc4c(O)c(OC)c5c(c4n3)=NC(C)(C)N=5)c2N)c(O)c1OC | 76% (active) | 92% (active) | 75.1% (active) | 20% (inactive) | 68% (inactive) | 33% (inactive) | 39% (inactive) | 60% (inactive) | 41.4% (inactive) | 16% (inactive) | 76% (active) | 47% (inactive) | -1% (inactive) | 7% (inactive) | 19.9% (inactive) | 59% (inactive) | 87% (active) | 61.5% (inactive)
CC(C(=O)C1CCCCC1)[n+]1ccccc1 (centres undefined) | 1% (inactive) | -2% (inactive) | -1.2% (inactive) | 1% (inactive) | 1% (inactive) | 1.3% (inactive) | 0% (inactive) | -2% (inactive) | -2.3% (inactive) | 9% (inactive) | -2% (inactive) | 48.5% (inactive) | 3% (inactive) | 1% (inactive) | 11.2% (inactive) | -4% (inactive) | -6% (inactive) | -5.85% (inactive)
CCN(CC)P1(=O)OC(c2ccccc2)=CCN1c1ccc(OC)cc1 (centres undefined) | 0% (inactive) | 85% (active) | 97.3% (active) | -1% (inactive) | 82% (active) | 95.3% (active) | -24% (inactive) | 95% (active) | 97.8% (active) | -7% (inactive) | 78% (active) | 83% (active) | 10% (inactive) | 91% (active) | 96.2% (active) | 2% (inactive) | 91% (active) | 96.3% (active)
O=C(N/N=C/c1cc(Cl)cc(Cl)c1[O-])c1ccccc1O.O=C(N/N=C/c1cc(Cl)cc(Cl)c1[O-])c1ccccc1O.[Zn+2] | 93% (active) | 63% (inactive) | 94.5% (active) | 97% (active) | 64% (inactive) | 91.8% (active) | 96% (active) | 72% (active) | 93% (active) | 92% (active) | 50% (inactive) | 91.8% (active) | 95% (active) | 62% (inactive) | 92.7% (active) | 95% (active) | 64% (inactive) | 95.1% (active)
N#CC(C#N)=Cc1cccc([N+](=O)[O-])c1 | 42% (inactive) | 89% (active) | -15.1% (inactive) and 98.2% (active) | 29% (inactive) | 92% (active) | -11.1% (inactive) and 90.8% (active) | 13% (inactive) | 84% (active) | -24.4% (inactive) and 99.2% (active) | 1% (inactive) | 28% (inactive) | -4.8% (inactive) and 93.7% (active) | 9% (inactive) | 76% (active) | -8.45% (inactive) and 99.5% (active) | 33% (inactive) | 92% (active) | -27.9% (inactive) and 97.8% (active)
